Bioassay records: PubChem BioAssay, NMMLSC
VLA-4 antagonist – inhibitors of LDV-FITC binding to Mn2+-activated VLA-4, primary screen, Jurkat cells | LDV-FITC binding with Mn2+, flow cytometry; 100% = Mn2+-driven binding gain fully reversed | hit rate 0.2% among 24,000 | inhibition, % at 10 µM (by protocol);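 active = inhibition above 50%; inconclusive = compound itself fluorescent, judged against control cell fluorescence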
VLA-4 agonist – enhancers of LDV-FITC binding to VLA-4 integrin, primary screen, Jurkat cells, flow cytometry. activation, % at 10 µM (by protocol). Integrin alpha-4 (Homo sapiens), P13612. 24,000 tested, under 10 active;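 active = fluorescent ligand binding to cells raised by more than 40% of the manganese-induced maximum; inconclusive = compound's own fluorescence above 85% of the ligand control signal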
Jurkat autofluor – compound autofluorescence on Jurkat cells, primary screen, artefact control for VLA-4 allosteric ligand project, cell-based, flow cytometry | stronger effect = higher value; 1 = vehicle-only cell background | fluorescence ratio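 (tested at 10 µM compound in the well)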 | hit rate 0.61% among 24,000;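 active = fluorescence ratio above 2.44, which is 1 plus 3 SD of all ratios; inconclusive = signal too bright to measure linearly, ratio around 10 or more; inactive = fluorescence ratio below 2.44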;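 note: green fluorescence of cells measured with 488 nm excitation and 530 nm emission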
26S disassembly – inhibitors of ATP-driven 26S proteasome dissociation, primary screen, biochemical, bead-based flow cytometry, GFP-tagged proteasome; inhibition of disassembly, % (no concentration beside the values); hit rate 0.2% among 24,000; AID 751, 2007; anti-FLAG beads, GFP-proteasome disassembly;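 active = inhibition of disassembly above about 33%, limit read from the data; inconclusive = likely self-fluorescent, control bead median signal at least 40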;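 note: higher percent means more bead fluorescence retained so stronger block of disassembly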
Numbers stand for hits; . = inactive; ? = inconclusive; / = no result given. Rows were chosen to be rich in hits. Some 0.96% of all compounds tested hit in one or more screens of this group.

SMILES	VLA-4 antagonist	VLA-4 agonist	Jurkat autofluor	26S disassembly
Cc1ccc(CNc2nc3ccccc3n3nnnc23)cc1	?	?	?	.
COCCOC(=O)c1cc(C(=O)c2cc(F)ccc2O)coc1=N	?	?	4.1	.
CCn1c(=O)c2cc(C(=O)N3CCN(C(=O)c4ccco4)CC3)sc2c2ccccc21	.	.	.	.
CCN1C=C(Cc2cccs2)C2=C(C1)C(c1cccs1)C(C#N)=C(N)O2 (stereo not given)	?	?	3.08	.
O=C(CNS(=O)(=O)c1ccccc1)NCc1ccccn1	.	.	.	.
COc1cc(NS(=O)(=O)c2ccc(Br)s2)cc(OC)c1	?	?	4.5	.
O=C(c1cc2nc3c(c(C(F)(F)F)n2n1)CCc1ccccc1-3)N1CCN2CCCC2C1 (stereo not given)	.	.	.	.
CCOC(=O)c1c(C)oc2c1c(C=NCC1CCCO1)c(O)c1ccccc12 (stereo not given)	?	?	.	.
N#CC1=C(N)OC2=C(CCC/C2=C/c2ccoc2)C1c1ccoc1 (stereo not given)	.	.	2.47	.
CCC(C)NC(=O)CCNS(=O)(=O)c1ccc(Br)cc1 (stereo not given)	.	.	.	.
CCOC(=O)c1c(C)oc2c1c(C=NCc1ccccn1)c(O)c1ccccc12	?	?	2.86	?
CCc1ccc(NS(=O)(=O)c2cccs2)cc1	?	?	?	.
Cc1ccc2nc(NC(=O)C3CCCN(S(=O)(=O)c4cccc5nsnc45)C3)sc2c1 (stereo not given)	?	?	.	151.1
COc1ccc(OC)c(C2N(c3ccc(Cl)cc3)C(=O)C3CCCN32)c1 (stereo not given)	.	.	.	85
O=C(CNS(=O)(=O)c1ccc(Br)s1)N1CCC(N2CCCCC2)CC1	.	.	.	.
Cc1ccc2nc(NC(=O)C3CCN(S(=O)(=O)c4cccc5nsnc45)CC3)sc2c1	.	.	.	.
O=C(c1nc2n(n1)C(c1ccc(Cl)cc1)C=C(c1ccccc1)N2)N1CCOCC1 (stereo not given)	?	?	3.5	.
COc1ccc(CCNC(=O)CC2Nc3ccccc3NC2=O)cc1OC (stereo not given)	?	?	.	.
c1ccc2c(c1)sc1nnnn12	.	.	.	.
CN1CCc2c(sc3c2C(=O)NC(c2cccc(OC(=O)c4cccs4)c2)N3)C1 (stereo not given)	?	?	3.2	.
COC(=O)c1ccccc1NC(=O)CN1C(=O)C2CCCN2c2ncc(Cl)cc21 (stereo not given)	?	?	.	49
COc1ccc(CNC(=O)CS(=O)Cc2nc(-c3ccccc3C)oc2C)cc1 (stereo not given)	?	?	.	.
FC(F)(F)C(F)(F)C(F)(F)c1nnc2ccc(N3CCOCC3)nn12	.	.	.	.
CCCC(=O)c1cc2ccccc2oc1=O	.	.	.	.
CCOc1cc2[nH]c(=O)n(CCCCC(=O)NC3CCCCCC3)c(=O)c2cc1OCC	66.5	.	.	.
SMILES	VLA-4 antagonist	VLA-4 agonist	Jurkat autofluor	26S disassembly
c1cncc(-c2nc3ccccc3o2)c1	?	?	9.8	.
COc1ccc2c(c1)C(C)=CC(C)(C)N2C(=O)CSc1nnc(-c2ccc(C)cc2)o1	.	.	.	.
CCOC(=O)C1=C(CSc2nc(C)cc(C)c2C#N)OC(N)=C(C#N)C1c1cccs1 (stereo not given)	.	.	.	.
COCCN1C(=O)C(=O)/C(=C(/O)c2cccc(S(=O)(=O)N(C)C)c2)C12C(=O)N(C)c1ccccc12 (stereo not given)	.	.	.	.
CCCNC(=O)NC1C(NC(=O)NCCC)N(C)C(=O)N1C (stereo not given)	.	.	.	.
Nc1nc(C(=O)N2CCOCC2)nn1S(=O)(=O)c1ccc(Cl)cc1	.	.	.	.
CC(=O)Nc1cccc(C(=O)Oc2cccc(C)c2)c1O	61	.	.	.
N#CC1=C(SCC(=O)c2cc3ccccc3oc2=O)NC(=O)C(C#N)C12CCCC2 (stereo not given)	68	.	.	.
CCOc1cc2[nH]c(=O)n(CC3CCC(C(=O)NCCC(C)C)CC3)c(=O)c2cc1OCC (stereo not given)	60.0	.	.	.
CC(=O)N1C(=O)C(=C2C=C(C)OC(C)=C2)c2ccccc21	.	.	.	85.2
Cc1ccc(NC(=O)C2C3C=CC4(CN(Cc5cccnc5)C(=O)C24)O3)cc1F (stereo not given)	.	.	.	.
Cn1c(N)c(C(=O)NCc2ccccc2)sc1=S	?	?	4.06	.
O=C(NCC1CCCO1)c1ccc(CS(=O)(=O)Cc2ccc(F)cc2)o1 (stereo not given)	.	.	.	.
CN(C)c1ccc(C2C=C(c3ccc(Cl)cc3OC(F)F)Nc3ncnn32)cc1 (stereo not given)	?	?	2.8	.
CCOc1cc2[nH]c(=O)n(CC3CCC(C(=O)NCCCOC)CC3)c(=O)c2cc1OCC (stereo not given)	.	.	.	.
COc1ccc2nc(Nc3nc(C)c(C(C)=O)s3)sc2c1	63.0	.	.	.
CCc1ccc(Nc2cc(=O)n(C3CCCCC3)c(=O)[nH]2)cc1	.	.	.	.
Cc1c(CCC#N)c(N2CCN(C3CCCCC3)CC2)n2c(nc3ccccc32)c1C#N	?	?	8.58	?
CC(C)c1ccc(NC(=O)C(c2ccc3c(c2)OCO3)N2CCC3(CC2)OCCO3)cc1 (stereo not given)	54	.	.	.
CC1=CC(=C2C(=O)c3ccccc3C2=O)C=C(C)O1	?	?	.	.
COc1ccc(N2C(=O)C3CCCN3C2c2ccc(Cl)cc2)cc1 (stereo not given)	.	.	.	.
O=C1CCC(C(=O)NC2(C(=O)NC3CCCCC3)CCCCC2)N1 (stereo not given)	.	.	.	.
CCOC(=O)CC(C#N)c1cn(C)c2ccccc12 (stereo not given)	?	?	2.78	?
COc1ccc(N(CC(=O)Nc2cccc(C)c2)S(=O)(=O)c2c(C)n[nH]c2C)cc1	.	.	.	.
O=C(O)CCc1cc(I)c(Oc2ccc(O)c(I)c2)c(I)c1	.	.	.	.
SMILES	VLA-4 antagonist	VLA-4 agonist	Jurkat autofluor	26S disassembly
CCN(CC)c1ccc2c(c1)CCCN2	?	?	4.49	?
CC[C@H]1OC(=O)C[C@@H](O)[C@H](C)[C@@H](O[C@@H]2O[C@H](C)C[C@H](N(C)C)[C@H]2O)[C@@H](CC=O)C[C@@H](C)C(=O)C=C[C@]2(C)O[C@H]2[C@@H]1C	.	.	.	.
CCCCC[C@H](O)/C=C/[C@H]1C=CC(=O)[C@@H]1C/C=C\CCCC(=O)O	.	42.0	.	.
N#Cc1cnc(SCCc2ccccc2)nc1N	?	?	.	88.2
COc1ccccc1CNC(=O)CS(=O)Cc1nc(-c2ccccc2C)oc1C (stereo not given)	?	?	.	165
CCOc1ccccc1NC(=O)CC1Nc2cc(C)c(C)cc2NC1=O (stereo not given)	?	?	4.89	.
COCCN1C(=O)c2ccccc2C(C(=O)NCCCN2CCCC2=O)C1c1c[nH]c2ccccc12 (stereo not given)	?	.	.	.
COC(=O)c1ccc(/C(O)=C(\C#N)c2nc3ccccc3s2)cc1	?	?	2.68	.
